Compound activity deposited in PubChem BioAssay by several laboratories.
Sampled rows, rich in hits. Any-hit rate of the full collection: about 2%.
MsrA inhibitor – bovine MsrA enzyme inhibitors, primary screen, biochemical, absorbance, HTS. inhibition, % at 15.5 µM. 360,000 tested, 0.75% active. purified bovine MsrA, absorbance read-out; in the data active = inhibition above about 4.5%;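 note: 0% = vehicle wells with enzyme and 100% = reference inhibitor wells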
PKA-R2B activ – activators of PKA-R2B holoenzyme, primary screen, biochemical, fluorescence polarization, Cy5-IP20, human; cAMP-dependent protein kinase catalytic subunit beta (Homo sapiens) + cAMP-dependent …; PKA-R2B holoenzyme dissociation; R2B truncated from residue 108, S112A mutant; 0% DMSO only, 100% 113 µM cGMP; activation, % at 11.4 µM; 340,000 tested, 0.079% active;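 active = activation above a cutoff set at the mean over all compounds plus 3 SD, cut at about 18% in these data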;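 note: higher means more holoenzyme dissociation and a rise in polarization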
Target sequence (P31323 whole entry, looked up, other chains not shown, the tested form may be a part): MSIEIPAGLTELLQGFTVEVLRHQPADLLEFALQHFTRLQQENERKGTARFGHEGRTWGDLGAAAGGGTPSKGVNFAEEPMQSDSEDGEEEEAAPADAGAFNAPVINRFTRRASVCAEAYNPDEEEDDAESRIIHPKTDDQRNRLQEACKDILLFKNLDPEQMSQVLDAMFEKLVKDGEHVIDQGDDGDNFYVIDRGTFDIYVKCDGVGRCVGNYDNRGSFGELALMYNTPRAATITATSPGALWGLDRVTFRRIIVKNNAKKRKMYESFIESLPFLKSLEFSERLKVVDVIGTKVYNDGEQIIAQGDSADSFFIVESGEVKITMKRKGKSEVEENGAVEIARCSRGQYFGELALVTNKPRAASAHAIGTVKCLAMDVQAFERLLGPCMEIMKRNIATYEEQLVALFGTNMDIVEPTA
SUMO Mot1 rescue – yeast Mot1-301 growth rescue at high temperature, primary screen, SUMOylation pathway inhibitor project, S. cerevisiae, ATP luminescence, 38.5C | AID 2716, 2010 | growth rescue, % at 18.8 µM | 320,000 tested, 1% active | S. cerevisiae Mot1-301 growth rescue; percent above DMSO median, 100 means doubled;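 active = every valid replicate shows activation above 250% relative to neutral control wells; inactive = the rest, any valid replicate at or below 250%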;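 note: OY570 slx delta 5 strain wells were the positive control but not used for scaling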
PKA-R1A activ – activators of PKA-R1A holoenzyme, primary screen, biochemical, fluorescence polarization, Cy5-IP20, bovine R1A, mouse PKAc; cAMP-dependent protein kinase type I-alpha regulatory subunit (Bos taurus) + …; PKA-R1A dissociation; scaled: DMSO 0%, 113 µM cGMP 100%; 340,000 tested, 0.083% active; AID 504707, 2011; activation, % at 11.4 µM;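 active = percent activation above the mean of all tested compounds plus 3 SD, cut at about 19% in these data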;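 note: higher means more PKAc released from R1A so a rise in polarization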
MsrA act – bovine MsrA enzyme activators, primary screen, biochemical, absorbance, HTS. activation, % at 10.6 µM. purified bovine MsrA, absorbance read-out. AID 602163, 2012. 360,000 tested, 0.3% active. Methionine sulfoxide reductase A (Bos taurus); in the data active = activation above about 7.5%;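 note: 0% = vehicle and 100% = reference activator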
Numbers without * were called inactive.

For COC(=O)N/N=C/c1cc(OC)c(O)c([N+](=O)[O-])c1 the results were MsrA inhibitor 2, PKA-R2B activ 9, SUMO Mot1 rescue -12, PKA-R1A activ 0 and MsrA act -6.
For Cc1ccc(S(=O)(=O)NCC2CCN(C(=O)C(=O)c3cc4ccccc4o3)CC2)cc1 the results were MsrA inhibitor 2.
Screening COc1ccc(NC(=O)COC(=O)c2cc(OC)c(OC)c(OC)c2)c([N+](=O)[O-])c1 returned MsrA inhibitor 0, PKA-R2B activ -15, SUMO Mot1 rescue -31, PKA-R1A activ 10 and MsrA act -7.
CC(NC(=O)C(=O)NCCCn1ccnc1)c1ccccc1 (stereo unspecified) was read as MsrA inhibitor 0, PKA-R2B activ -6, SUMO Mot1 rescue 320*, PKA-R1A activ 4 and MsrA act -2.
O=C(Nc1c(F)c(F)c(F)c(F)c1F)NC1CCCCC1 was read as MsrA inhibitor -1, PKA-R2B activ 0, SUMO Mot1 rescue 699*, PKA-R1A activ 1 and MsrA act -15.
For Nc1nc(Nc2ccccc2F)nc(NCc2ccco2)c1[N+](=O)[O-] the results were MsrA inhibitor 2, PKA-R2B activ -3, SUMO Mot1 rescue 304*, PKA-R1A activ -14 and MsrA act -5.
Clc1ccc(-c2nnnn2-c2ccc(Cl)cc2)cc1 was read as MsrA inhibitor 1, SUMO Mot1 rescue 29 and MsrA act -3.
For Oc1ccc(Cl)cc1-c1cc(-c2ccccc2)n[nH]1 the results were MsrA inhibitor -1, PKA-R2B activ -1, SUMO Mot1 rescue 343*, PKA-R1A activ 4 and MsrA act -3.
Screening CC(C)(C)CC(=O)N[C@@H](Cc1ccccc1)c1nc2ccccc2[nH]1 returned PKA-R2B activ -7, SUMO Mot1 rescue 3, PKA-R1A activ 3 and MsrA act -2.
`COc1ccc2c(c1)c(C(=O)N/N=C/c1ccccc1Cl)c(C)n2C` gave MsrA inhibitor 0, PKA-R2B activ -4, SUMO Mot1 rescue 19, PKA-R1A activ -11 and MsrA act -3.
COc1ccc(C(=O)CCN2CCN(c3ccccc3F)CC2)cc1 was read as MsrA inhibitor 0, PKA-R2B activ -1, SUMO Mot1 rescue 616*, PKA-R1A activ -7 and MsrA act -3.
Cc1ccccc1-c1cc2nc(Oc3cccc(F)c3)n(C)c(=O)c2s1 was read as MsrA inhibitor -1 and MsrA act -1.
`O=C(CCc1nc(-c2ccc(Cl)cc2)no1)NC1CCCC1` gave MsrA inhibitor 0, PKA-R2B activ 5, SUMO Mot1 rescue 6, PKA-R1A activ 0 and MsrA act -3.
Screening CC(C)NC(=O)CC1(C(=O)NCc2ccc(Cl)cc2)CCCC1 returned MsrA inhibitor -1, PKA-R2B activ 4, SUMO Mot1 rescue 302*, PKA-R1A activ 5 and MsrA act 2.
CCCCOC(=O)Cn1c(-c2ccccc2)nc2ccccc2c1=O was read as MsrA inhibitor 0, PKA-R2B activ -1, SUMO Mot1 rescue 553*, PKA-R1A activ -5 and MsrA act -2.
O=S(=O)(c1cccc2nsnc12)N1CCN(C/C=C\c2ccccc2)CC1 was read as MsrA inhibitor 0, PKA-R2B activ -5, SUMO Mot1 rescue 309*, PKA-R1A activ -1 and MsrA act -2.
Screening O=C(CSc1ccc2nnc(-c3cccnc3)n2n1)Nc1ccccc1C(F)(F)F returned MsrA inhibitor 0, PKA-R2B activ 3, SUMO Mot1 rescue 298*, PKA-R1A activ 1 and MsrA act -3.
For Cc1cc(C)n(-c2cc(-c3ccccc3)nc(C)n2)n1 the results were MsrA inhibitor 1, PKA-R2B activ 0, SUMO Mot1 rescue 336*, PKA-R1A activ -3 and MsrA act -5.
`C=CCN1C(=O)c2n[nH]c(C)c2C1c1ccc(C)cc1` (stereo unspecified) gave MsrA inhibitor 0.
`CC(=O)NC/C(C)=N\Nc1ccc([N+](=O)[O-])cc1` gave MsrA inhibitor 2, PKA-R2B activ 6, SUMO Mot1 rescue 279*, PKA-R1A activ 1 and MsrA act -2.
`CCCCCCSc1ccc([C@H]2N[C@@](C)(C(=O)OC)[C@H]3C(=O)N(C)C(=O)[C@@H]23)cc1` gave MsrA inhibitor 0, PKA-R2B activ -15, SUMO Mot1 rescue -9, PKA-R1A activ -22 and MsrA act 8.4*.
Cc1cc(N)ccc1N1CCCC1 was read as PKA-R2B activ -8, SUMO Mot1 rescue -27, PKA-R1A activ -6 and MsrA act 2.
For COc1ccc(/C=N/Nc2nc(-c3ccc(Cl)cc3)cc(C(F)(F)F)n2)c(OC)c1 the results were MsrA inhibitor 4.6*, PKA-R2B activ -5, SUMO Mot1 rescue -1, PKA-R1A activ -1 and MsrA act -2.
Screening C[C@H](CO)N1C[C@H](C)[C@@H](CN(C)C(=O)Nc2ccc(C(C)(C)C)cc2)OCc2cn(nn2)CCCC1=O returned MsrA inhibitor 0.
Screening Cc1ccc(S(=O)(=O)N(C)c2cccc3c2S(=O)(=O)N([C@H](C)c2ccccc2)C[C@@H](COCc2ccccc2)O3)cc1 returned MsrA inhibitor 1.
For CC(C)N1CC(C(=O)Nc2ccccc2)CC1=O (stereo unspecified) the results were MsrA inhibitor 1, PKA-R2B activ -2, SUMO Mot1 rescue 305*, PKA-R1A activ -8 and MsrA act -1.
CCN1CCN(CC(O)COC(C)C)CC1 (stereo unspecified) was read as MsrA inhibitor -1, PKA-R2B activ -7, SUMO Mot1 rescue -16, PKA-R1A activ 2 and MsrA act 15*.
`CC(C)Cn1c(-c2ccc(Cl)cc2)cnc1SCC(=O)N1CCOCC1` gave MsrA inhibitor 0, PKA-R2B activ 2, SUMO Mot1 rescue 306*, PKA-R1A activ -5 and MsrA act -2.
O=[N+]([O-])c1ccc(NN=Cc2cccc([N+](=O)[O-])c2)cc1 was read as MsrA inhibitor 1, PKA-R2B activ 0, PKA-R1A activ -6 and MsrA act -1.
`CCc1cc2c(=O)n(CC(C)C)cnc2s1` gave MsrA inhibitor -1, PKA-R2B activ -3, SUMO Mot1 rescue 3, PKA-R1A activ 5 and MsrA act -4.
Screening O=C(O)c1ccccc1CSc1nc2ccccc2o1 returned MsrA inhibitor -1, PKA-R2B activ -7, SUMO Mot1 rescue 320*, PKA-R1A activ -5 and MsrA act -9.
